Records with an inconclusive call do not appear. Calls come from the whole dose curve; as a rule, active = well fitted curve in either direction with a large enough effect (not every such curve was filed as active); inconclusive = small, poorly fitted or top-dose-only effect, or another doubt; inactive = flat fitted curve, though single readings scatter.
The compounds below were run against Mitogen-activated protein kinase 10 (Mus musculus) (UniProt Q61831) (assay: JNK3 AlphaScreen Assay (AID 530;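 note: kinase came from lysate of stimulated human HepG2 cells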)). Conditions: JNK3 lysate, c-Jun phosphorylation; series mostly up to 57.1 µM; activity change, negative = inhibition: at the top concentration.
Summary of the method: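 JNK3 came from HepG2 lysates pre-activated with IL-1beta and TNF-alpha and phosphorylated biotinylated GST-cJun (1-79) at 10 uM ATP, pH 7.6, room temperature. Compounds were titrated. AlphaScreen signal used anti-phospho-cJun (Ser73) antibody.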
% is set by controls: 0 for no effect and ±100 for the full control effect.

Activity change, negative = inhibition, inactive:
CCCC[C@@H]1C[C@H]1C(NC(=O)c1cccnc1)c1ccc(Cl)cc1 (stereo partly drawn) 6.54%
COC(=O)[C@@H]1C[C@H]1[C@@H](NC(=O)c1cc(C)nn1C)c1ccccc1 4.94%
COC(=O)[C@@H]1C[C@H]1[C@@H](NC(=O)c1cc(C)on1)c1ccccc1 -2.46%
C[C@@H](C(=O)Nc1ccc2ccccc2c1)[C@@H]1C[C@@]1(C)[C@@H](NC(=O)c1ccncc1Cl)c1ccccc1 0.37%
CCCC/C=C/C(NC(=O)c1ccco1)c1ccccc1 (stereo not drawn) 7.6%
COC(=O)[C@@]1(Cc2ccc(OC)cc2)[C@H]2c3cc(C(=O)N4CCCC4)n(Cc4ccc(Cl)c(C(F)(F)F)c4)c3C[C@H]2CN1C(=O)c1ccccc1 -18.6%
C[C@@]1(C(NC(=O)Cc2ccccc2)c2ccc(-c3ccccc3)cc2)C[C@H]1C1CCCCC1 (stereo partly drawn) 3.4%
O=C(NCc1nc2ccccc2[nH]1)[C@H]1C[C@@H]1[C@H](NP(=O)(c1ccccc1)c1ccccc1)c1ccccc1 -2.09%
CC1=C(C(=O)OCc2ccccc2)C(c2ccc([N+](=O)[O-])cc2)NC(=O)N1CCCCCC(=O)O (stereo not drawn) -9.48%
COCC1C2CC[C@H]3C(OCc4ccc(F)cc4C(F)(F)F)OC[C@]4(C)[C@H]3C2=C(CN4C(=O)OC(C)(C)C)[C@H](C)C1COC (stereo partly drawn) -4.87%
CCCCCC1=C2CNC(C)(C(=O)OC)C=C2C(C)C1=O (stereo not drawn) -4.01%
C[C@@H](C(=O)NCCF)[C@H]1C[C@]1(C)[C@H](NC(=O)OCc1ccccc1)c1ccccc1 1.88%
COC(=O)[C@@H]1C[C@H]1[C@@H](NC(=O)c1cccnc1)c1ccccc1 4.63%
